# Measurements: PubChem BioAssay (NCI)
# Where “and” joins values, the source holds several entries; their conditions need not be identical. Equal entries are not always repeated. This is part of a sample that, as a whole, favours compounds with a hit. Of some 83,000 tested, about 20% had one in any assay.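 Compound tested at a single concentration for 48 hours in 96-well plates; a percent growth value below 10 was scored as active.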 Calls of active or inactive are those of the source.
# System: UACC-62 melanoma
# Assay: NCI-60 one-dose screen, 48 h (100 = growth as untreated, 0 = no growth, -100 = all killed)
# Settings: 10 µM unless noted
row,SMILES,growth
1,CC(=O)Oc1ccc2ccc(=O)oc2c1OC(C)=O,24.4% [100 µM] (inactive) and -66.3% [100 µM] (active)
2,COc1cc([N+](=O)[O-])c(OC)c2c(Nc3ccc(S(=O)(=O)O)c4cc(S(=O)(=O)O)cc(S(=O)(=O)O)c34)cc(C)nc12,-91% [100 µM] (active) and -100% [100 µM] (active)
3,CCOc1cc2c(cc1O)/C(=N\N)C[C@@H]1[C@@H]2CC[C@]2(C)[C@@H](O)CC[C@@H]12,17.1% [100 µM] (inactive) and -96.8% [100 µM] (active)
4,Cc1ccc(NC(=S)C#N)c(C)c1,41.9% [100 µM] (inactive) and 1.46% [100 µM] (active)
5,O=C1NC(=S)NC1C(Cc1ccccc1)c1ccco1 (centres undefined),36.5% [100 µM] (inactive) and 57.6% [100 µM] (inactive)
6,O=c1cc(-c2ccc(O)cc2)oc2cc(O[C@@H]3O[C@H](CO)[C@@H](O)[C@H](O)[C@H]3O)cc(O)c12,29.2% [100 µM] (inactive) and -80.1% [100 µM] (active)
7,Cc1ccc(/C=N/Nc2cc(C)c3ccccc3n2)s1,-69.9% [100 µM] (active) and -49% [100 µM] (active)
8,Oc1ccccc1-c1n[nH]c(-c2ccccc2O)n1,45.8% [100 µM] (inactive) and 4.35% [100 µM] (active)
9,Nc1cc2c3c(cccc3c1)C(=O)N(c1ccc(OCCN3CCCC3)cc1)C2=O,-37.5% [100 µM] (active) and -91.1% [100 µM] (active)
10,N#C/C(=C\c1ccccc1)C(=O)Nc1nnc(-c2ccccc2)o1,36.9% [100 µM] (inactive) and -78.4% [100 µM] (active)
11,COc1cc(CC2c3cc(OC)c(OC)cc3CCN2C)c(Oc2cc3c(cc2OC)-c2c(O)c(OC)cc4c2C(C3)N(C)CC4)cc1OC (centres undefined),-60.3% [100 µM] (active) and -87.2% [100 µM] (active)
12,Cc1cc(-c2nc3ccccc3s2)ccc1N,46.1% [100 µM] (inactive) and 40.6% [100 µM] (inactive)
13,O=c1c(-c2ccc3c(c2)OCO3)coc2c3c(ccc12)OCO3,49.2% [100 µM] (inactive) and -100% [100 µM] (active)
14,CC(O)c1cc2c(s1)C(=O)c1c(C(C)O)csc1C2=O (centres undefined),-61.9% [100 µM] (active) and -94.6% [100 µM] (active)
15,NNC1=N/C(=C\c2ccco2)C(Cl)=N1,10.8% [100 µM] (inactive) and -100% [100 µM] (active)
16,CC(=O)c1cc2c(s1)C(=O)c1sccc1C2=O,-45.9% [100 µM] (active) and -100% [100 µM] (active)
17,ClC(Cl)(Cl)C1CCOC1n1nnc2ccccc21 (centres undefined),65.4% [100 µM] (inactive) and 12.8% [100 µM] (inactive)
18,COc1ccc(C2=C(N)c3ccccc3C2=O)cc1,44.1% [100 µM] (inactive) and 22.1% [100 µM] (inactive)
19,Cc1ccc(/C=N/Nc2ccc3ccccc3n2)s1,11.2% [100 µM] (inactive) and -100% [100 µM] (active)
20,Cc1ccnc2[nH]c(-c3ccc(F)cc3)cc(=O)c12,-5.39% [100 µM] (active) and -36.2% [100 µM] (active)
21,C=C1C(=O)OC2/C=C(/C)C3(O)OC(C)(CC(OC(=O)C(C)C)C12)CC3OC(C)=O (centres undefined),-93% [100 µM] (active)
22,CC(C)(C)N/N=C(\C(=O)Nc1ccc([N+](=O)[O-])cc1[N+](=O)[O-])c1nc2ccc([N+](=O)[O-])cc2[nH]c1=O,54.2% [100 µM] (inactive) and 17.5% [100 µM] (inactive)
23,CC1OC(OC2C(O[C@H]3CC[C@@]4(C)C(=CC[C@H]5[C@@H]6C[C@@H]7O[C@]8(CC[C@H](C)CN8)[C@@H](C)[C@@H]7[C@@]6(C)CC[C@@H]54)C3)OC(CO)C(O)C2OC2OC(CO)C(O)C(O)C2O)C(O)C(O)C1O (some centres undefined),96.6% [100 µM] (inactive) and -100% [100 µM] (active)
24,CCCCOC(=O)C1CC[C@H]2[C@@H]3CCc4cc(OC(=O)c5cccc6c(=O)c7ccccc7[nH]c56)ccc4[C@H]3CC[C@]12C (some centres undefined),-100% [50 µM] (active)
